These results are taken from PubChem BioAssay (Tox21).

Values without a mark were called inactive. Results filed as inconclusive are left out. The source made the active and inactive calls. Unless noted, calls follow the shape of the dose curve; as a rule, active = well fitted curve in the direction sought with a large enough effect in the repeat runs; inconclusive = weak or mixed curves; inactive = no such curve, though single readings can be large; an effect the other way counts as inactive or inconclusive.

For experiment [1], the target named is Thyrotropin receptor (Homo sapiens) (UniProt P16473). In words: qHTS assay to identify small molecule antagonists of the thyroid stimulating hormone receptor (TSHR) signaling pathway (AID 1259385; calls by dose curve; also: nearly all actives have a fitted effect of over 20% in size). In outline:
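TSHR-HEK293 cells were plated and held 18 h at 37C/5% CO2, then given compound plus Ro20-1724 and stimulated with TSH at 1.5 ng/mL final. After 30 min at room temperature, cAMP was detected with cAMP-d2/anti-cAMP-cryptate (1 h) by fluorescence.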

Experiment [2] in a line: qHTS assay to identify small molecule agonists of the estrogen receptor alpha (ER-alpha) signaling pathway in the presence of an antagonist - cell viability counter screen (AID 1259386).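 Also: cells exposed to compounds for 22 h at 37 °C before the viability read; nearly all actives have a fitted effect of over 30% in size.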 Also: potency is read from the fitted curve at half-maximal effect. In outline:
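In this counter screen, compound effects on VM7Luc4E2 viability were tested in the presence of the antagonist ICI-182,780 at 10.0nM final. Compounds were dosed at 15 concentrations, exposure lasted 22hr, and the CellTiter-Fluor signal was read.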
In general terms: In qHTS, concentration-response curves come from the screen itself.

Experiment [3] is described as follows: qHTS assay to identify small molecule agonists of the TGF-beta/Smad signaling pathway - cell viability counter screen (AID 1346829). Also: top concentration of the series differs between compounds; nearly all actives have a fitted effect of over 45% in size. The essentials:
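SBE-bla HEK 293T cells plated overnight, compound exposure 5 hr at 37 C. Viability read in the same wells by CellTiter-Glo luminescence after 30 min at room temperature, following the beta-lactamase read.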

The nature of experiment [4]: qHTS assay to identify small molecule agonists of the TGF-beta/Smad signaling pathway (AID 1346859; active = well fitted activation curve with a large enough effect in the signal ratio in the repeat runs, not every such curve was filed as active; the % refers to the signal ratio; also: series mostly up to about 77 µM). The essentials: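 Beta-lactamase reporter activity downstream of Smad binding elements was measured in stably transfected HEK 293T cells; compounds were incubated for 5 hr, substrate for 2 hr at room temperature.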
The target of experiment [5] is Thyrotropin-releasing hormone receptor (Homo sapiens) (UniProt P34981). The experiment is described as follows: qHTS assay to identify small molecule antagonists of the thyrotropin-releasing hormone receptor (TRHR) signaling pathway (AID 1346877; active = well fitted inhibition curve with a large enough effect in the repeat runs, not every such curve was filed as active; also: series mostly up to about 51 µM). In outline: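 Kinetic fluorescence (3 min, 1 s resolution) following stimulation with TRH at 1 nM final; HEK293 cells bearing human TRHR; 5 min compound preincubation at RT; concentration-response over 15 points, triplicates.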

The target is the same in experiment [6]. The experiment is described as follows: qHTS assay to identify small molecule agonists of the thyrotropin-releasing hormone receptor (TRHR) signaling pathway (AID 1346891; calls by dose curve;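 also: HEK293 cells expressing TRHR with calcium dye readout; series mostly up to about 58 µM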). The essentials:
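Overnight-plated (18 h, 37 °C, 5% CO2) TRHR-Hek293 cells; 2 h calcium dye at 37 °C; compound in DMSO; 3-min kinetic fluorescence read.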

Experiment [7] in a line: Human pregnane X receptor (PXR) small molecule agonists, qHTS cell viability counter screen (AID 1346977). Also: nearly all actives have a fitted effect of over 50% in size. Also: potency is read from the fitted curve at half-maximal effect. In outline:
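After a 5hr pre-incubation, PXR-Luc HepG2 cells received compounds plus positive control in DMSO and were kept 24hr at 37C. Cell viability was quantified by fluorescence from CellTiter-Fluor added for the final hour.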

The nature of experiment [8]: Caspase-3/7 induction in HepG2 cells by small molecules, qHTS assay (AID 1346978). Also: nearly all actives have a fitted effect of over 15% in size. The essentials:
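Wild-type HepG2 cells (2,000/well) were settled 5 h at 37 C, 5% CO2, then exposed to compounds in DMSO for 17 h. Caspase-3/7 activity was read by luminescence 30 min after adding Caspase-Glo 3/7 reagent at room temperature.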

The nature of experiment [9]: Caspase-3/7 induction in CHO-K1 cells by small molecules, qHTS cell viability counter screen (AID 1346979). Also: nearly all actives have a fitted effect of over 35% in size. Also: potency is read from the fitted curve at half-maximal effect. In outline:
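Multiplexed with Caspase-Glo 3/7 in CHO-K1 cells, this counter screen added CellTiter-Fluor after 16hr of compound exposure and recorded fluorescence 1hr later.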

A short description of experiment [10]: Caspase-3/7 induction in CHO-K1 cells by small molecules, qHTS assay (AID 1346980). Also: nearly all actives have a fitted effect of over 15% in size. Also: potency is read from the fitted curve at half-maximal effect. The essentials: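 Wild-type cells were seeded at 1,500 per well and settled 5 hr at 37 C, 5% CO2, then exposed to DMSO-dissolved compounds for 17 hr. Caspase-Glo 3/7 reagent was added, and luminescence was read after 30min at room temperature.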
In experiment [11] the target is Nuclear receptor subfamily 1 group I member 2 (Homo sapiens) (UniProt O75469). In words: Human pregnane X receptor (PXR) small molecule agonists, qHTS assay (AID 1346982). Also: nearly all actives have a fitted effect of over 35% in size. Also: potency is read from the fitted curve at half-maximal effect. The essentials: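 Reporter HepG2 cells expressing PXR-Luc are cultured in charcoal-stripped FBS (5%), treated with compounds for 24 hr at 37 C, and assayed by ONE-Glo luminescence after 30 min at room temperature.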

The target in experiment [12] is Progesterone receptor (Homo sapiens) (UniProt P06401). In words: qHTS assay to identify small molecule agonists of the progesterone receptor (PR) signaling pathway (AID 1346784; calls by dose curve; also: nearly all actives have a fitted effect of over 30% in size). In outline: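 Seed PR-UAS-bla HEK 293T cells (2% charcoal-stripped FBS), incubate 6 hr at 37C; add compounds in DMSO, 16 hr at 37C; add LiveBLAzer B/G substrate, 2 hr RT; read fluorescence intensity.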

Experiment [13] has the same target. In words: qHTS assay to identify small molecule antagonists of the progesterone receptor (PR) signaling pathway (AID 1346795; active = well fitted inhibition curve with a large enough effect in the signal ratio in the repeat runs, not every such curve was filed as active; the % refers to the signal ratio; also: potency is read from the fitted curve at half-maximal effect). The essentials:
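Screening used a GripTite HEK293T line with PR-responsive UAS-beta-lactamase. Cells were challenged with compound in the presence of 1 nM R5020 final for 16 hr at 37C; B/G FRET substrate, 2 hr room temperature, fluorescence.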

Experiment [14] is described as follows: qHTS assay to identify small molecule antagonists of the progesterone receptor (PR) signaling pathway - cell viability counter screen (AID 1346798). Also: nearly all actives have a fitted effect of over 50% in size. Also: potency is read from the fitted curve at half-maximal effect. In outline: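 Measures cytotoxicity in parallel with the PR antagonist reporter read: HEK293T PR-UAS-bla cells get compound and R5020 for 16 hr, and remaining viable cells are quantified by CellTiter-Glo luminescence.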

Experiment [15] can be described thus: qHTS assay to identify small molecule agonists of the progesterone receptor (PR) signaling pathway - cell viability counter screen (AID 1346799; calls by dose curve; also: nearly all actives have a fitted effect of over 45% in size). In outline: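 Using the same plates as the PR reporter screen, HEK293T PR-UAS-bla cells received compounds for 16 hr at 37C and were then lysed with CellTiter-Glo; luminescence was read 30 min later at room temperature.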

Experiment [16] can be described thus: Caspase-3/7 induction in HepG2 cells by small molecules, qHTS cell viability counter screen (AID 1346981). Also: series mostly up to about 92 µM; nearly all actives have a fitted effect of over 30% in size. In outline:
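In this quantitative HTS counter screen, compounds delivered in DMSO were left on unmodified HepG2 cells for 16 hr at 37 C. Viability was then determined fluorometrically with CellTiter-Fluor, in parallel with caspase-3/7 induction in the same wells.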

Experiment [17] can be described thus: qHTS assay to identify small molecule antagonists of the TGF-beta/Smad signaling pathway - cell viability counter screen (AID 1346824). Also: nearly all actives have a fitted effect of over 50% in size. The essentials:
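SBE-bla HEK 293T cells were plated overnight at 37 C, then given compounds in DMSO plus TGF-beta1 (added as 0.25 ng/mL solution) for 5 hr. After the bla read, CellTiter-Glo was added to the same wells and luminescence read after 30 min at room temperature.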

The target in experiment [18] is Nuclear receptor subfamily 1 group I member 2 (Rattus norvegicus) (UniProt Q9R1A7). In words: Rat pregnane X receptor (rPXR) activation by small molecules, qHTS assay (AID 1346983). Also: nearly all actives have a fitted effect of over 20% in size. Conditions: rPXR luciferase reporter cells, One-Glo luminescence, 24 h; max activation: hits give high values. In outline: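 Cell-based rPXR luciferase reporter assay, 2,000 cells per well, rested 5hr at 37 C before compound addition in DMSO, then 24 hr at 37 C. One-Glo reagent was added and luminescence read after 30 min at room temperature.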

In experiment [19] the target is Nuclear receptor subfamily 1 group I member 2 (Homo sapiens) (UniProt O75469). The experiment is described as follows: CYP3A4 induction through human pregnane X receptor (PXR) by small molecules, qHTS assay (AID 1346984). Also: nearly all actives have a fitted effect of over 40% in size. The essentials:
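Induction measured in HepG2-based DPX-2 cells co-expressing human PXR and a CYP3A4 promoter-driven luciferase. After a 24-hour compound exposure, cells received CYP3A4 luciferin substrate at 3uM final for 3 hours, and light output was then recorded.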

Experiment [20] has the same target. The experiment is described as follows: Human pregnane X receptor (PXR) activation by small molecules, qHTS assay (AID 1346985). Also: nearly all actives have a fitted effect of over 40% in size. In outline: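 DPX-2 cells (HepG2 co-transfected with a PXR response element and a CYP3A4-promoter luciferase construct) were seeded at 2,000 per well, rested 5 hr at 37C, then exposed to DMSO-dissolved compounds for 24 hr. Activation was read as luciferase luminescence.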
% is scaled to controls: 0 for no effect and ±100 for the full control effect.

Progesterone receptor (Homo sapiens), sequence (P06401 whole entry, looked up): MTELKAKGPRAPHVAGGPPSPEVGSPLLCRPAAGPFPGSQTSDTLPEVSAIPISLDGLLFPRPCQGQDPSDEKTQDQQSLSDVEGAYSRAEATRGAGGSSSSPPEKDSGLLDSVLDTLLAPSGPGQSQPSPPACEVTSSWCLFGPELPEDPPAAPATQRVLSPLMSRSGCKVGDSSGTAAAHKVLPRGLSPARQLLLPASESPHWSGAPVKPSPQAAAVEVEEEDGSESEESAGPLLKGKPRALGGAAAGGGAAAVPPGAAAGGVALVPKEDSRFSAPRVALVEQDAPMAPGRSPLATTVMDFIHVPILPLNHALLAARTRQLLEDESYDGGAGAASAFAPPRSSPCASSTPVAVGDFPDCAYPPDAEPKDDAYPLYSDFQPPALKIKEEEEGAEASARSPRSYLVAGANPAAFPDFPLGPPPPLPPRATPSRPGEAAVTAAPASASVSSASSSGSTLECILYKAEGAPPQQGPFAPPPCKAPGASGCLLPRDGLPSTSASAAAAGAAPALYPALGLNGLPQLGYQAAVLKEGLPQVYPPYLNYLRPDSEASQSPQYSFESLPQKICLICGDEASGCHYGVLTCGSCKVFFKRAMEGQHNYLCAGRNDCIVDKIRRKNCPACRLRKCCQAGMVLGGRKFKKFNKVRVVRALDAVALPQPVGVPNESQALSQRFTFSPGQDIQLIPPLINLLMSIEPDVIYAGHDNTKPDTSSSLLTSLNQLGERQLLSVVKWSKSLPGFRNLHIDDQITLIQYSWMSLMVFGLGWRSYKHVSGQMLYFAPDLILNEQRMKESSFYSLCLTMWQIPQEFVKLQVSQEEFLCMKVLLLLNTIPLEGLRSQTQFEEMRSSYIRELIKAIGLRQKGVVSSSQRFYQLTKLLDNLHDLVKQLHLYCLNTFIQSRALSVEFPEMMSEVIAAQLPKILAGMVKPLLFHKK
Thyrotropin-releasing hormone receptor (Homo sapiens), sequence (P34981 whole entry, looked up): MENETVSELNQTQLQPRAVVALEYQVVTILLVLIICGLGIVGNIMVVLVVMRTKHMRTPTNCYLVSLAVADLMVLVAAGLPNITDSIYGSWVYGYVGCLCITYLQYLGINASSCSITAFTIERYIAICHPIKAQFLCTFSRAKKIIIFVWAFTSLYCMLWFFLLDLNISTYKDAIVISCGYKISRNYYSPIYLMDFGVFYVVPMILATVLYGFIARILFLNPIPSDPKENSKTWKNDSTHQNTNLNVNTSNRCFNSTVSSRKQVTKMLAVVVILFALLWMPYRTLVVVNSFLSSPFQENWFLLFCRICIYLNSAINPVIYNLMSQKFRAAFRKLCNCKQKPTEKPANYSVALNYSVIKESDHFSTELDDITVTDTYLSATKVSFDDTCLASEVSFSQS
Nuclear receptor subfamily 1 group I member 2 (Homo sapiens), sequence (O75469 whole entry, looked up): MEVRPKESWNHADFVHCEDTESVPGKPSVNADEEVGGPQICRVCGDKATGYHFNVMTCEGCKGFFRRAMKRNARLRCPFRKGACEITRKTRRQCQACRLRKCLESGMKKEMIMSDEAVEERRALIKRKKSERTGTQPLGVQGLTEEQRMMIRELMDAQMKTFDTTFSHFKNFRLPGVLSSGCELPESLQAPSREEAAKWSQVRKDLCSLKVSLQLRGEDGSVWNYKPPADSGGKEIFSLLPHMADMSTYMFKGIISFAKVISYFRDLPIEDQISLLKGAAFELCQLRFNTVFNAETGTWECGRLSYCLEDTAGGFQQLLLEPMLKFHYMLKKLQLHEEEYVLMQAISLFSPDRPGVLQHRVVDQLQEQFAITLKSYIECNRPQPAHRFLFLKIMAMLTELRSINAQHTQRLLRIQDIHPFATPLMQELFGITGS
Thyrotropin receptor (Homo sapiens), sequence (P16473 whole entry, looked up): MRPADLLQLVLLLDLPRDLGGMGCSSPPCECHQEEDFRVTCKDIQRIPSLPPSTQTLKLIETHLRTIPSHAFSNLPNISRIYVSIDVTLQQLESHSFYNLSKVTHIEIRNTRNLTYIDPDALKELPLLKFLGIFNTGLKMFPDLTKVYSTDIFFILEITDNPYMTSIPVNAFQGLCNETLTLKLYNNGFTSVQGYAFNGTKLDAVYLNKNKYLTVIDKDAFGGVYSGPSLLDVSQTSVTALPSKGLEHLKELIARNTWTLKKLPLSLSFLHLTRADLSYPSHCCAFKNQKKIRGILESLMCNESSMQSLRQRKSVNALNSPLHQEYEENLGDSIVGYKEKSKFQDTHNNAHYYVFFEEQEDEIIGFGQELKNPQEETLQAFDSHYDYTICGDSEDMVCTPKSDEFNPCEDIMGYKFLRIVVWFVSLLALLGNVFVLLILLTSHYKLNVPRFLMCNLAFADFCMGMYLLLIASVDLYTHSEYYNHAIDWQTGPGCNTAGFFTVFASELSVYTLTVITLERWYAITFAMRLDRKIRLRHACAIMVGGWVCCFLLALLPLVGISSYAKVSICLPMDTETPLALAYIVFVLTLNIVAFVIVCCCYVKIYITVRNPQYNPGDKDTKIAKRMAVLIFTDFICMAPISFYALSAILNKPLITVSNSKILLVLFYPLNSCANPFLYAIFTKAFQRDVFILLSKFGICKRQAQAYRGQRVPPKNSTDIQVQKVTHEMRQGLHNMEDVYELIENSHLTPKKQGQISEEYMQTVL
Nuclear receptor subfamily 1 group I member 2 (Rattus norvegicus), sequence (Q9R1A7 whole entry, looked up): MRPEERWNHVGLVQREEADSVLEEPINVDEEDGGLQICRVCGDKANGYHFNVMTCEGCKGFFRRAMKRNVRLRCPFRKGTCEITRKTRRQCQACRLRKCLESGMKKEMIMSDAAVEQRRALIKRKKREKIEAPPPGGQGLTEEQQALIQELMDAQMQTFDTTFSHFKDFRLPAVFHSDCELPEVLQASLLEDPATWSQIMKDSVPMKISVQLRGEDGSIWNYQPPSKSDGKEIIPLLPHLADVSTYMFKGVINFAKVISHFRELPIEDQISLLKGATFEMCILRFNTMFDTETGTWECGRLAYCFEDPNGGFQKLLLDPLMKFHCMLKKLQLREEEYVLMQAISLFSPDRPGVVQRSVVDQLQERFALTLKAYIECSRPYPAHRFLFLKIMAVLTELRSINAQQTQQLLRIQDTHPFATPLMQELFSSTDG

For the compound `NC1[C@H]2CN(c3nc4c(cc3F)c(=O)c(C(=O)O)cn4-c3ccc(F)cc3F)C[C@@H]12` (stereo partly drawn), the Potency entry in experiment [1], in experiment [2], in [3], in experiment [4], in [6] and in experiment [8] was “inactive” each time. In [10], the Potency result was “inactive”. Moreover, the outcome in experiment [5] was inactive. The Potency in experiment [7] was 29.8 µM (active); in experiment [9], 3.76 µM (active); in experiment [11] it was 26.6 µM (active).
Consider `CCC(C)COC(C)=O` (stereo not drawn), for which the Potency result in experiment [2], in [12], in experiment [13], in experiment [14], in experiment [15] and in [3] was “inactive” in each case. The Potency entry in [4], in [8], in experiment [9], in experiment [10], in experiment [16] and in [11] was “inactive” in each case.
For `C=CC(=O)[O-].C=CC(=O)[O-].[Zn+2]`, the Potency result in [2], in experiment [17], in experiment [4], in experiment [7], in [8] and in experiment [9] was “inactive” each time. Moreover, the Potency entry in experiment [10], in [16] and in experiment [11] was “inactive” in each case. Besides, the Potency in experiment [14] was 67 µM (active).
With `CCOc1cccc(-n2cc(C(=O)N3CCN(c4cc(C(=O)O)c5ccccc5c4)CC3)nc2-c2ccc(C)cc2)c1`, the Potency result in experiment [2], in [12], in experiment [17], in experiment [8] and in [16] was “inactive” each time. In addition, the Potency in experiment [9] and in experiment [10] was 58.3 µM (active) throughout.
Take `O=C(OCC(O)CO)c1ccccc1Nc1ccnc2cc(Cl)ccc12` (stereo not drawn): the Potency result in experiment [2], in [12], in experiment [17], in experiment [3], in experiment [4] and in experiment [6] was “inactive” throughout. For the same compound, the Potency entry in experiment [8], in experiment [10], in [16], in [19] and in experiment [20] was “inactive” each time. Besides, the Potency in experiment [13] was 21.1 µM (active); in experiment [7], 26.6 µM (active); in experiment [11], 11.9 µM (active). In [5], the compound was called inactive. For the same compound, the max activation in experiment [18] is -2.2%.
`N#[N+]c1ccc2c(S(=O)(=O)[O-])cccc2c1O`: in experiment [2], the Potency was 43.3 µM (active). Besides, the Potency result in experiment [12], in [15], in [3], in experiment [4], in [6] and in experiment [8] was “inactive” each time. Moreover, the Potency entry in experiment [10], in experiment [16] and in experiment [11] was “inactive” each time. Also, the result in [5] was inactive.
With `CC(=O)OCCN(CCOC(C)=O)c1ccc(N=Nc2ccc([N+](=O)[O-])cc2C#N)cc1`, the Potency in [2] and in experiment [9] was 54.5 µM (active) each time. Also, the Potency result in [12], in experiment [13], in experiment [14], in [3], in [4] and in experiment [6] was “inactive” each time. Also, the Potency result in experiment [8] and in experiment [10] was “inactive” each time. Further, the outcome in experiment [5] was inactive.
